Assay outcomes: PubChem BioAssay, The Scripps Research Institute Molecular Screening Center
Rows were chosen to be rich in hits. Some 3.5% of all compounds tested hit in one or more screens of this group.
MITF primary – MITF inhibitors, primary screen, biochemical, AlphaScreen, human. AID 1259374, 2018. inhibition, % at 2.6 µM. AlphaScreen MITF homodimerization, bead proximity signal. 650,000 tested, 0.91% active. Microphthalmia-associated transcription factor (Homo sapiens), O75030; in the data active means inhibition above about 50%;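 further: 0% = vehicle wells with protein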
Target sequence (O75030 whole entry, looked up): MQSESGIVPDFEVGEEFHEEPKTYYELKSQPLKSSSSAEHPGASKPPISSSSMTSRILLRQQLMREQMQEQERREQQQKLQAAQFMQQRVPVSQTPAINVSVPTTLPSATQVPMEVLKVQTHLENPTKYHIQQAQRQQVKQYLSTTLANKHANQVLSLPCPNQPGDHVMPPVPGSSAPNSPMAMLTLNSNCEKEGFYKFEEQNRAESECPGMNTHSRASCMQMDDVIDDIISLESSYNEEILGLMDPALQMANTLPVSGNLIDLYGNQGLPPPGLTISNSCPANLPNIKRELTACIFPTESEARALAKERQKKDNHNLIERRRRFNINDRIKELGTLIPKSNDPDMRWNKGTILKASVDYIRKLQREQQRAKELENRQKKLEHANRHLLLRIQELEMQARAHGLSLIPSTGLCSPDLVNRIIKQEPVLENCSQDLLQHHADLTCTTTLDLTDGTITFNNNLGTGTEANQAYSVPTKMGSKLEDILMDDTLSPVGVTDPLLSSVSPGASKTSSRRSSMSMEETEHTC
TEAD-YAP block – TEAD-YAP interaction inhibition, primary screen, TEAD-YAP interaction inhibitor project, luminescence, HEK-TIYL cells. TEAD-Gal4/YAP UAS-luciferase luminescence. inhibition, % at 9.12 µM. 640,000 tested, 1.4% active; in the data active means inhibition above about 32%;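 further: 0% = median of test compound wells and 100% = reference inhibitor wells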
GPR151 ag – activators of human GPR151, primary screen, cell-based, PathHunter beta-arrestin, luminescence; G-protein coupled receptor 151 (Homo sapiens), Q8TDV0; PathHunter beta-arrestin GPR151 cells; activation, % at 11.2 µM; 650,000 tested, 1% active; AID 1508602, 2020; in the data active means activation above about 4.9%;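 further: 0% = median of compound wells and 100% = cells with positive control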
FBW7 act – FBW7 E3 ligase activators, primary screen, biochemical, AlphaScreen, human. F-box/WD repeat-containing protein 7 (Homo sapiens), Q969H0. AlphaScreen FBW7–phospho-cyclin E peptide binding, activator screen. normalized activity (activation), % at 26.1 µM. 650,000 tested, 0.13% active. AID 1259310, 2017; in the data active means normalized activity above about 1.9%;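 further: purified mutant Fbw7 with reduced substrate affinity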
MITF confirm – MITF inhibitors, retest of hits, confirmation, biochemical, AlphaScreen, triplicate; AID 1259372, 2018; 4,700 tested, 16% active; AlphaScreen MITF homodimerization, biotin/His-MITF beads; inhibition, % at 2.6 µM; shares compounds with MITF primary;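 active means inhibition above a cutoff derived from the DMSO control wells, cut at about 28% in these data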;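 further: 0% = MITF dimer wells with DMSO only; inhibitors lower the bead chemiluminescence by keeping MITF from dimerizing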
AS interf DR – AlphaScreen optical interference compounds, dose response, counter-screen, biochemical, HTS. shares compounds with MITF primary. AlphaScreen optical interference counterscreen, cell-free. IC50, µM. 480 tested, 6% active. AID 1259373, 2018; call rule not given here
AS interf ctr – AlphaScreen optical interference compounds, counter-screen for MITF inhibitor project, biochemical, triplicate; shares compounds with MITF primary; LysRS AlphaScreen counterscreen, signal interference; inhibition, % at 2.6 µM; 4,700 tested, 7.6% active;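 active means inhibition above a cutoff derived from the DMSO control wells, cut at about 30% in these data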
Starred values were filed as active, the others as inactive; · = no result given; ! = a repeat was not active.

SMILES	MITF primary	TEAD-YAP block	GPR151 ag	FBW7 act	MITF confirm	AS interf ctr	others
COc1ccccc1OCC(=O)NC1CCCCCC1	-21.2	-52.9	-0.2	0.2	·	·
C=CCc1ccc(OCCN2CCN(CC)CC2)c(OC)c1	70.9*	-6.3	-0.4	-0.1	3.9	15.2
OC(CNCCNc1cccc2ccccc12)COCc1ccc(Cl)cc1 (stereo not given)	52.8*	-2.1	-1.3	-0.2	-5.0	0.7
COc1cc(NC(=O)c2ccccc2)ccc1N1C(=O)c2ccc(C(=O)O)cc2C1=O	8.1	-6.1	1.2	0.0	·	·
O=C(c1c(F)cccc1Cl)N(c1ccccc1)C1C=CS(=O)(=O)C1 (stereo not given)	-4.1	-11.3	1.1	-0.3	·	·
Cc1cccc(C)c1OCCOCCN1CCN(C)CC1	64.0*	-0.5	1.9	-0.1	21.2	16.2
O=C(O)CCc1nc(-c2ccc(Cl)cc2Cl)no1	1.2	-3.8	1.0	-0.1	·	·
O=C(/C=C/c1cccs1)N1CCN(c2ccc(-c3ccccn3)nn2)CC1	55.9*	-7.6	0.8	-1.3	103.5*	100.6*
CCC(=O)Nc1ccc(C(=O)Nc2ccccc2C#N)cc1	50.9*	-8.8	-1.2	0.1	-9.7	-6.1
O=C(CSc1nc2[nH]ncc2c(=O)n1-c1ccc(Br)cc1)NCc1cccs1	54.3*	8.8	0.3	-0.1	-8.6	-10.2
CC(=O)c1ccc(NC(=O)COC(=O)/C=C/c2ccc([N+](=O)[O-])cc2)cc1	16.4	5.1	0.1	-0.1	·	·
O=C1CN=C(Nc2ccccc2)N1Cc1ccccc1	12.2	9.3	0.1	0.1	·	·
OC(CNCCCn1ccnc1)COc1cccc2ccccc12 (stereo not given)	83.6*	12.1	-0.6	-0.1	18.0	17.4
O=C(CN1CCCCC1)Nc1c2c(nc3ccccc13)CCC2	53.4*	1.8	-0.8	-0.2	17.2	16.3
COc1cc2nc(Nc3nc4ccccc4n3C)nc(NCCCN3CCCC3=O)c2cc1OC	0.2	-5.6	-2.3	-0.1	·	·
CC(C)N(Cc1ccccc1)C(=O)Cc1noc2ccccc12	5.4	-8.3	1.1	0.1	·	·
Cc1cc(OCCCCN2CCCC2)ccc1[N+](=O)[O-]	81.6*	-3.3	-0.7	0.1	24.2	1.4
COc1cc(CN2CCN(c3ccccc3F)CC2)c([N+](=O)[O-])cc1OC	64.3*	-2.5	-0.4	0.1	12.0	6.0
COc1cc(C(=O)NC2CCCCCCC2)cc(OC)c1OC	13.7	-1.9	1.4	0.2	·	·
COc1cccc(NCc2ccc(O)c3ncccc23)c1	55.5*	92.2*	0.1	-1.9	93.0*	92.5*
Oc1ccc(CNc2ccc(F)cc2)c2cccnc12	66.1*	11.0	-1.6	-1.2	104.4*	100.3*
O=C(Cc1cn(-c2ccc(Oc3ccccc3)nn2)c2ccccc12)NCCOc1ccccc1	13.6	-11.9	2.7	0.1	·	·
CC(C)(C)c1csc(CN2CCN(CC(=O)N3CCOCC3)CC2)n1	53.8*	-2.8	-1.3	0.3	0.1	4.1
CCCCn1c(SC(CC)C(=O)Nc2ccc3c(c2)OCO3)nc2ccsc2c1=O (stereo not given)	69.0*	2.1	-1.0	0.0	0.2	0.2
CN1CCN(c2c(F)cc3c(=O)c(C(=O)O)cn4c3c2OCN4C)CC1	1.0	3.0	1.6	-0.3	·	·
SMILES	MITF primary	TEAD-YAP block	GPR151 ag	FBW7 act	MITF confirm	AS interf ctr	others
COc1ccc(Cl)cc1N1C(=O)C2CCCN2C1c1ccccc1 (stereo not given)	5.7	2.5	0.6	0.8	·	·
N#Cc1ccccc1NC(=O)CSc1ccc([N+](=O)[O-])cn1	22.9	11.2	-1.3	0.0	·	·
CC(=O)Oc1ccc(N2C(=O)c3cccnc3C2=O)c(C)c1	12.1	6.3	3.2	-1.1	·	·
CN1[C@@H](C(=O)N2CCC3(CC2)OCCO3)C[C@@H](c2ccc(F)cc2)NS1(=O)=O	-8.7	-12.7	-0.2	-0.1	·	·
CCC(=O)Nc1ccc(NC(=S)NC(=O)/C=C/c2ccco2)cc1	12.0	-1.5	1.1	-0.1	·	·
CCOc1ncccc1C(=O)OCC(=O)Nc1oc(-c2ccco2)c(-c2ccco2)c1C#N	71.4*	2.4	-0.6	-0.3	72.0*	4.7	AS interf DR=>6.38
C/C(=N\Nc1ccc(S(=O)(=O)O)cc1)c1ccc([N+](=O)[O-])o1	60.1*	-1.6	0.1	-0.1	40.0*	2.2	AS interf DR=>6.48
COc1cc(CN2CCN(C(=O)c3cccc(F)c3)CC2)cc(OC)c1O	67.7*	-1.4	0.1	-0.4	-2.8	5.8
FC(F)(F)c1ccccc1CN1CCN(Cc2ccccn2)CC1	78.4*	2.1	2.9	0.1	-9.4	4.1
C=CCc1ccc(OCCCCCN2CCOCC2)c(OC)c1	59.1*	-7.1	3.0	-0.3	-0.1	-1.4
COC(=O)Nc1c(Cl)nsc1S(=O)(=O)Cc1ccccc1	-0.8	14.1	1.2	-0.1	·	·
COc1ccc(CN2CCN(Cc3ccco3)CC2)cc1OC	71.2*	2.1	0.7	0.1	-16.3	2.3
COc1cc(/C=N/NC(=O)CN2CC(c3ccccc3)CC2=O)cc2sc(=O)oc12 (stereo not given)	0.1	4.9	0.5	-0.5	·	·
O=C(CN1CCOCC1)Nc1ccccc1N1CCOCC1	87.1*	7.1	2.0	0.1	15.5	17.0
COC(=O)c1cc(S(=O)(=O)Nc2cccc(Cl)c2C)c[nH]1	2.0	-7.0	-0.2	0.0	·	·
O=C(/C=C/c1ccco1)NCCCCNC(=O)/C=C/c1ccco1	56.6*	-28.8	-0.2	-0.1	71.3*	8.2	AS interf DR=>6.48
O=c1[nH]cnc2nc(-c3ccco3)c(-c3ccco3)nc12	86.9*	0.3	0.2	-1.1	60.2*	4.7	AS interf DR=>7.63
COc1c(O)cc2c(c1O)[C@@H]1O[C@H](CO)[C@@H](O)[C@H](O)[C@H]1OC2=O	4.2	-6.7	-1.8	-0.2	·	·
COc1ccc(-c2cnc(NCCCO)nc2)cc1	4.0	-14.3	-1.7	0.1	·	·
Cc1ccc(-c2csc(NC(=O)c3ccc(S(=O)(=O)N4CCOCC4)cc3)n2)o1	0.6	28.0	-0.6	-0.3	·	·
CNCCOc1ccc(C(C)(C)c2ccccc2)cc1	51.6*	-5.5	-0.6	0.7	6.4	18.3
CC(C)CC1CC(C)(c2csc(Nc3ccccc3Cl)n2)OC1=O (stereo not given)	26.6	6.2	-0.4	0.6	·	·
CC1CCCCN1C(=O)CSCC(=O)Nc1nc(-c2ccc(Cl)s2)cs1 (stereo not given)	-5.7	-25.6	0.6	0.1	·	·
Clc1ccc(COc2ccccc2CNn2cnnc2)cc1	7.0	4.7	-0.2	-0.1	·	·
